# Measured values: ChEMBL document CHEMBL4513151, “CO-ADD screening of Institut Català d'Investigació Química (Spain) compounds”
# Where “and” joins values, the source holds several entries; their conditions need not be identical. Equal values may be shown once. Results with a measured potency or affinity are listed apart.
# Assays:
# Klebsiella pneumoniae = settings: Concentration 32 ug.mL-1, ASSAY_TEST Inhibition of Bacterial Growth, detection method Absorption (OD600), MEDIA CAMHB, plate type 384well, NBS, CORNING #3640, time 18 hr
# Candida albicans = settings: 32 ug/mL
# Cryptococcus neoformans = settings: Concentration 32 ug.mL-1, ASSAY_TEST Inhibition of Fungal Growth, detection method Resazurin, Absorption (OD600-OD570), plate type 384well, NBS, CORNING #3640
Compound,Inhibition (Klebsiella pneumoniae) [%],Inhibition (Candida albicans),Inhibition (Cryptococcus neoformans) [%],Inhibition (Klebsiella pneumoniae; 32 ug/mL),Inhibition (Cryptococcus neoformans; 32 ug/mL)
C[C@@H]1CC(=O)C=C2C(=O)[C@@H]3[C@@H](C3(C)C)[C@]21C,18.57,-0.58%,-14.72,–,–
C=C1CC(C(=O)OC)(C(=O)OC)C[C@@H]1[C@H](c1ccccc1)n1ccc2ccc(Cl)cc21,17.79,3.75%,-67.72,–,–
C=C1CC(COCc2ccc(OC)cc2)(COCc2ccc(OC)cc2)C[C@@H]1[C@@H](Nc1ccc(Br)cc1)c1ccccc1,3.98,-6.97%,-42.12,–,–
C=C1CC(C(=O)OC)(C(=O)OC)C[C@@H]1[C@@H](NS(=O)(=O)c1ccc(C)cc1)c1ccccc1,18.19,0.13%,-29.89,–,–
C[C@]12CC[C@@](C)(O1)[C@H]1C=C[C@H](OC(=O)c3ccccc3)[C@H]12,15.14,5.91%,-25.36,–,–
C=C1CC(C(=O)OC)(C(=O)OC)C[C@@H]1[C@H](c1ccccc1)n1ccc2ccccc21,21.67,-0.58%,-68.85,–,–
C=C1CC2(COC(C)(C)OC2)C[C@@H]1[C@@H](Nc1ccc(Br)cc1)c1ccccc1,31.4,6.45%,-62.96,–,–
C=C1CC(COC)(COC)C[C@@H]1[C@@H](Nc1ccc(Br)cc1)c1ccccc1,12.17,5.3%,-62.06,–,–
C[C@]12CC[C@@](C3CCCC3)(O1)[C@H]1C=C[C@H](OC(=O)c3ccccc3)[C@H]12,19.59,4.96%,-56.17,–,–
C[C@]12CC[C@@](c3ccc4ccccc4c3)(O1)[C@H]1C=C[C@H](OC(=O)c3ccccc3)[C@H]12,30.93,2.97%,-55.94,–,–
C[C@]12CC[C@@](c3ccc(C(F)(F)F)cc3)(O1)[C@H]1C=C[C@H](OC(=O)c3ccccc3)[C@H]12,–,-0.5% and 4.46%,–,10.18% and 19.4%,–
C[C@]12CC[C@@](C3CC3)(O1)[C@H]1C=C[C@H](OC(=O)c3ccccc3)[C@H]12,–,3.68% and 4.72%,–,19.23% and 15.4%,–
C[C@]12CC[C@@](c3ccccc3)(O1)[C@H]1C=C[C@H](OC(=O)c3ccccc3)[C@H]12,–,-1.59% and 4.39%,–,–,-55.26% and -63.64%
C[C@]12CC[C@@H](O1)[C@H]1C=C[C@H](OC(=O)c3ccccc3)[C@H]12,19.45,6.1%,-82.89,–,–
